# Source: PubChem BioAssay (Tox21)
# Records with an inconclusive call do not appear. Unmarked numbers belong to inactive results. Calls come from the whole dose curve.
# Molecular target: Vitamin D3 receptor (Homo sapiens) (UniProt P11473)
# Experiment: qHTS assay to identify small molecule agonists of the vitamin D receptor (VDR) signaling pathway (AID 743222)
# Details: HEK293T VDR-UAS-bla, beta-lactamase FRET ratio, 16 h; series mostly up to 63.5 µM; activation: at the top concentration
# Text: National Center for Advancing Translational Sciences [NCATS]
# NIH Chemical Genomics Center [NCGC]
# U.S. Environmental Protection Agency [EPA]
# National Institutes of Environmental Health Sciences [NIEHS]
# National Toxicology Program [NTP]
# U.S. Food and Drug Administration [FDA]
# The vitamin D receptor (VDR), a member of nuclear hormone receptor superfamily, plays a critical role in calcium homeostasis and bone metabolism. It is also involved in cell differentiation and growth, and thrombogenicity.
# Tox21 Assay Protocol Summary:
# VDR-bla cells were dispensed at 2,000 cells/6 uL/well into black wall/clear-bottom 1536-well plates using a Multidrop Combi (Thermo Fisher Scientific, Waltham, MA) dispenser. After the assay plates were incubated at a 37C and 5% CO2 for 4 h, 23 nL of compounds dissolved in DMSO, positive controls or DMSO only was transferred to the assay plate by a Pintool station (Kalypsys, San Diego, CA). The plates were incubated at 37C and 5% CO2 for 16 h. After 1 uL of LiveBLAzerTM B/G FRET substrate was added using a Bioraptr Flying Reagent Dispenser (FRD) workstation (Beckman Coulter, Indianapolis, IN, USA), the plates were incubated at room temperature for 2 h, and fluorescence intensity was measured by an Envision plate reader (PerkinElmer, Shelton, CT).
# % is set by controls: 0 for no effect and ±100 for the full control effect.
# Vitamin D3 receptor (Homo sapiens), sequence (P11473 whole entry, looked up): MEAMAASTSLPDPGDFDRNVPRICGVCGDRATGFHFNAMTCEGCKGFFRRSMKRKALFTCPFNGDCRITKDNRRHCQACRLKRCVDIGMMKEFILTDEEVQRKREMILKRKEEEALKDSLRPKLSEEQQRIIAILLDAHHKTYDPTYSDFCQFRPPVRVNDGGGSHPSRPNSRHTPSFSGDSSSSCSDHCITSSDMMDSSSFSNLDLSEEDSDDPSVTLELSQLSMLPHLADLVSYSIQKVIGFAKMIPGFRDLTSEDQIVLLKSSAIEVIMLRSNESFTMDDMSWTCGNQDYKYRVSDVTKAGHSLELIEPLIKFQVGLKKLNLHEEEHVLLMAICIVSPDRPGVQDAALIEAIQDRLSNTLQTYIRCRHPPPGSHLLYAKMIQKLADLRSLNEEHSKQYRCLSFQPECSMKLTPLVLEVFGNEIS
row,Structure (SMILES),activation
1,COc1cc(NC(C)CCCN)c2ncccc2c1 (stereo not given),-0.0783%
2,OCC(CO)n1cnc(-c2ccc(F)cc2)c1-c1ccnc(Oc2ccccc2)n1,-4.69%
3,CCCCCc1ccco1,-9.34%
4,CCN(CC)CCOc1ccccc1C(=O)CCc1ccccc1,-2.91%
5,N[C@@H](Cc1cc(I)c(O)c(I)c1)C(=O)O,4.44%
6,CCN(CC)CC(=O)Nc1c(C)cccc1C(=O)OC,6.93%
7,c1ccc(CNc2ncnc3c2ncn3C2CCCCO2)cc1 (stereo not given),4.29%
8,CCCCCCCC/C=C/C(=O)O,0.633%
9,CC(=O)OCCC(C)CC(C)(C)C (stereo not given),-4.16%
10,COc1cc(NS(=O)(=O)c2ccc(N)cc2)nc(C)n1,0.748%
11,O=C1OC[C@H](Cc2cccc(O)c2)[C@H]1Cc1cccc(O)c1,-2.93% [at 29.5 µM]
12,CCCCCCCCCCCCCCN(C)C,-12.3% [at 29.5 µM]
13,CCN(Cc1cccc(S(=O)(=O)O)c1)c1ccc(C(=C2C=CC(=[N+](CC)Cc3cccc(S(=O)(=O)O)c3)C=C2)c2ccc(O)cc2S(=O)(=O)[O-])cc1,2.07%
14,O=C1NC(=O)c2cccc3cccc1c23,7.02%
15,Cc1ccc2c(c1[N+](=O)[O-])C(=O)c1ccccc1C2=O,-0.783%
16,FC(F)(F)C(F)(F)C(F)(F)C(F)(F)CCI,-0.806% [at 29.5 µM]
17,Nc1ccc(S(=O)(=O)NCc2ccccc2)cc1,0.776%
18,Oc1cccc2[nH]ccc12,-3.76%
19,O=P(O)(O)Oc1ccccc1,-0.103%
20,CCCCCCC(O)CCOC(C)=O (stereo not given),5.41% [at 236 µM]

row,Structure (SMILES),activation
1,CC(=O)NNC(C)=O,4.2% [at 81.1 µM]
2,CNCc1ccc(NC(=O)c2c[nH]c3c2C(=O)CCC3)cc1,-6.22%
3,CC(=O)NCCO,-9.39%
4,CN1C(CSCC(F)(F)F)Nc2cc(Cl)c(S(N)(=O)=O)cc2S1(=O)=O (stereo not given),-3.93%
5,CCNc1nc(N)nc(Cl)n1,3.97%
6,CC(C)Cc1ccc(CC(=O)O)cc1,-7.84%
7,O=C(C(=O)c1ccco1)c1ccco1,-4.17% [at 81.1 µM]
8,CC/C=C\C/C=C\C/C=C\CCCCCCCC(=O)OCC,-19.7% [at 81.1 µM]
9,CCCCCCCC(=O)OCCCCCC,-2.6%
10,CC(C)(C)CCCCCCOC(=O)c1ccccc1C(=O)OCCCCCCC(C)(C)C,-8.19%
11,CCC(C)(C)C(=O)O,-1.7%
12,CCCCC[C@H](O)/C=C/[C@H]1[C@H](O)CC(=O)[C@@H]1C/C=C\CCCC(=O)O,-20.5%
13,C/C(C=O)=C\c1ccccc1,3.25%
14,CC(C)c1ccc(C(=O)N=C(N)N)cc1S(C)(=O)=O,0.199%
15,CCOC(=O)c1ccc(NC(=O)CN2CCCCC2)cc1,-6.83%
16,C[C@@H]1C[C@H]2[C@@H]3CCC4=CC(=O)C=C[C@]4(C)[C@@]3(F)[C@@H](O)C[C@]2(C)[C@@]1(O)C(=O)COP(=O)(O)O,5.54%
17,CCOc1ncc(F)c(=O)[nH]1,-0.0702%
18,CC1CCC(C(C)CS)CC1S (stereo not given),0.565%
19,CC1C(C)(C)C2=C(C(=O)CCC2)C1(C)C (stereo not given),-8.25%
20,O=C(O)CN1C(=O)c2cccc3cccc(c23)C1=O,0.978%
